# PubChem BioAssay AID686979 (National Center for Advancing Translational Sciences (NCATS), 2013)
# The campaign covered roughly 420,000 compounds. About 50,000 (12%) were called active. Inconclusive results (about 26%) are left out. Calls follow the shape of the dose curve; as a rule, active = well fitted inhibition curve with a large enough effect; inconclusive = small, poorly fitted or top-dose-only effect; inactive = flat fitted curve, though single readings scatter. Many of the other results were omitted from the sample, so actives are more common in it than they were.
# Test: qHTS for Inhibitors of human tyrosyl-DNA phosphodiesterase 1 (TDP1): qHTS in cells in presence of CPT; also: nearly all actives have a fitted effect of over 55% in size
# Conditions: chicken DT40 Tdp1-/-;hTDP1 cells + 20 nM CPT, ATP luminescence, 48 h; series mostly up to 46.2 µM; activity change, negative = growth inhibition: at the top concentration
# In short: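 Cell growth measured by CellTiter-Glo luminescence after a minimum 48 h, 37 C compound exposure with 20 nM CPT in Tdp1-knockout DT40 cells stably expressing hTDP1, seeded 400/well; qHTS titration format.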
# % is scaled to controls: 0 for no effect and ±100 for the full control effect; potency is read from the fitted curve at half-maximal effect.
SMILES,"activity change, negative = growth inhibition",Potency
CCOc1ccc(-n2c(O)c(/C=N/Nc3nc(C)cc(C)n3)c3ccccc3c2=O)cc1,–,2.59 µM (active)
COc1ccccc1CNc1cc(-c2ccccc2CN(C)C)ncn1,-24.3% (inactive),–
O=C(N/N=C\c1cc(Br)c(Br)o1)C1COc2ccccc2O1 (configuration not stated),-8.29% (inactive),–
Cc1nnc(Sc2nc3c(c(=O)[nH]c(=O)n3C)n2Cc2ccccc2)s1,0.541% (inactive),–
CCc1ccccc1N1CC(c2nc3ccccc3n2CCCCOc2ccccc2)CC1=O (configuration not stated),-23.8% (inactive),–
Cc1ccccc1Nc1nn2c(=O)c3ccc(C(=O)NCCc4ccc(Cl)cc4)cc3nc2s1,–,5.8 µM (active)
O=C(CN1CCC(O)(c2ccccc2)CC1)Nc1ccc2c(c1)OCCO2,-0.373% (inactive),–
COc1ccc2[nH]c3c(=O)n(Cc4ccco4)cnc3c2c1,-2.12% (inactive),–
COc1cccc(-n2c(SCC(=O)NC3CCS(=O)(=O)C3)nc3ccccc3c2=O)c1 (configuration not stated),3.4% (inactive),–
CCc1ccc(CNC(=O)C2CCN(c3nn4cc(-c5ccc(F)cc5)nc4s3)CC2)cc1,-23% (inactive),–
O=C(NCCCN1CCOCC1)C1CCCN(S(=O)(=O)N2CCCCC2)C1 (configuration not stated),-7.98% (inactive),–
C[C@H]1CN([C@@H](C)CO)S(=O)(=O)c2ccc(Br)cc2O[C@H]1CN(C)C(=O)c1cnccn1,-9.71% (inactive),–
O=C(N/N=C/c1ccsc1)c1cc(O)cc(O)c1,–,inactive
C[C@@H]1CN([C@H](C)CO)C(=O)c2cc(Br)cnc2O[C@@H]1CN(C)Cc1cncnc1,–,inactive
C=CC(=O)Nc1ccc(Nc2ccnc(Nc3ccc(N4CCN(C)CC4)cc3)n2)cc1,–,9.2 µM (active)
Cc1c(NC(=O)Nc2ccc(F)c(Cl)c2)c(=O)n(-c2ccccc2)n1C,-2.31% (inactive),–
Cc1ccc(C)c(S(=O)(=O)N2CC(=O)Nc3ccccc32)c1,-7.38% (inactive),–
Cc1ccc(-n2ncc3c(NCCCn4ccnc4)ncnc32)cc1Cl,–,20.6 µM (active)
COc1ccccc1OCc1nnc(SCC(N)=O)n1-c1ccccc1,12.4% (inactive),–
O=C(CSCc1c(F)cccc1Cl)NCC1CCCO1 (configuration not stated),-10.4% (inactive),–
COc1ccc(/C=C2/C(=O)N(c3ccccc3)N=C2C)c(OC)c1,3.05% (inactive),–
CS(=O)(=O)N1CCc2cc(C(=O)Nc3ccccc3)ccc21,-7.48% (inactive),–

SMILES,"activity change, negative = growth inhibition",Potency
COc1ccc(CNS(=O)(=O)c2ccc(-c3cnc(C4CC4)o3)cc2)cc1,–,14.6 µM (active)
O=C(NCCCN1CCOCC1)c1ccccc1NS(=O)(=O)c1ccc(Br)cc1,2.63% (inactive),–
Cc1ccccc1NC(=O)C(C)OC(=O)CCC(=O)N(CC(C)C)c1c(N)n(CC(C)C)c(=O)[nH]c1=O (configuration not stated),3.98% (inactive),–
O=C(CCNS(=O)(=O)c1ccccc1C(F)(F)F)Nc1ccncc1,-23.4% (inactive),–
CCC(C)c1ccc(NC(=O)COC(=O)C2CCCC2)cc1 (configuration not stated),–,inactive
O=C(NC(CC(=O)N1CCN(c2ccccc2)CC1)c1ccccc1)c1ccccc1Cl (configuration not stated),1.37% (inactive),–
CCOC(=O)c1c(S(=O)(=O)NCC(=O)Nc2ccc(Cl)c(C(F)(F)F)c2)c(C)n(C)c1C,–,18.4 µM (active)
CCc1nc2cccnc2n1-c1ccc(C(=O)O)cc1,3.09% (inactive),–
CC(=O)Nc1ccc(S(=O)(=O)Nc2nc(-c3ccc(C(C)(C)C)cc3)cs2)cc1,-4.81% (inactive),–
CC(C)CCN1C(=O)c2ccc(C(=O)Nc3cccc(S(N)(=O)=O)c3)cc2C1=O,-22% (inactive),–
CCOC(=O)CNc1nc(Cl)nc(Nc2ccccc2)n1,2.34% (inactive),–
COC(=O)c1cn(CC(=O)NCc2cccs2)c2ccccc12,-11% (inactive),–
CCCN(CCC)CCCNC(=O)Cn1cc2c(n1)-c1c(oc(C(=O)N3CCCC3)c1C)CC2,-4.28% (inactive),–
CCn1c(=O)cc(O)c2ccccc21,2.66% (inactive),–
COc1cc(/C=C2\CCCc3c2nc2ccccc2c3C(=O)O)cc(Cl)c1O,5.4% (inactive),–
CCN(c1ncnc2c1cnn2-c1ccc(C)cc1)C1CCCCC1,-0.498% (inactive),–
CCCCN1CC(CO)Oc2cccc(F)c2S1(=O)=O (configuration not stated),-0.718% (inactive),–
CCn1c(COc2c(C)cccc2C)nnc1SCc1nc2ccccc2c(=O)[nH]1,-29.2% (inactive),–
COc1ccc(/C=N/NC(=O)CNC(=O)c2ccc(S(=O)(=O)N3CCCC3)cc2)c(OC)c1,-12.7% (inactive),–
CSc1ncccc1C(=O)NCC(c1ccco1)N1CCCCC1 (configuration not stated),1.81% (inactive),–
COc1ccc(NC(=O)c2cc3cc(C)ccc3n2C)cc1,-22.3% (inactive),–
CN(C)c1ccc(CN2CCOc3ccc(CN4CCC(O)(c5cccnc5)CC4)cc3C2)cc1,-11.9% [at 9.04 µM] (inactive),–

SMILES,"activity change, negative = growth inhibition",Potency
CCN(CC)Cc1nc2sc(C)c(C)c2c(=O)[nH]1,-3.36% (inactive),–
COc1cc(C(=O)OCc2cc(=O)n3ccsc3n2)ccc1OC(C)C,–,23.1 µM (active)
COc1cc(=O)n2c(c1C(=O)NC(C)c1ccco1)CCN(Cc1cc(C)cc(C)c1)CC2 (configuration not stated),-2.45% [at 9.04 µM] (inactive),–
Cc1cc(Nc2ccccc2)nc(N)n1,-5.5% (inactive),–
O=C(COC(=O)Cc1ccc(Cl)cc1Cl)NCc1ccco1,-8.95% (inactive),–
CCOCCC(=O)Nc1ccc2c(c1)c(=O)n(C)n2-c1ccc2ccccc2c1,–,1.46 µM (active)
Oc1c(C(c2ccccn2)N2CCOCC2)ccc2cccnc12 (configuration not stated),–,16.4 µM (active)
O=C(NCc1ccccn1)C1CCN(S(=O)(=O)c2ccc(Br)cc2)CC1,-7.15% (inactive),–
CCOc1c2ccc(C(=O)NCc3ccc4c(c3)OCO4)cc2nn1C,6.34% (inactive),–
CCOC(=O)c1cccc(NC(=O)CN2C(=O)C3CC=CCC3C2=O)c1 (configuration not stated),-1.71% (inactive),–
CC(C)c1ccc(NC(=S)NC2CC3C=CC2C3)cc1 (configuration not stated),–,14.6 µM (active)
COc1cc(-c2cc3n(C)c(C)c(CCC(=O)Nc4ccc(F)cc4)c(=O)n3n2)cc(OC)c1OC,-2.72% (inactive),–
COc1ccccc1C(=O)N1C(CC(=O)Nc2ccccc2C)C(=O)NC2CCCCC21 (configuration not stated),-19% (inactive),–
COc1ccc(C(=O)N2CCN(c3ccc(C(C)=O)cc3F)CC2)cc1S(=O)(=O)NC1CC1,-15.7% (inactive),–
CC1(C(=O)NS(=O)(=O)c2ccccc2)CCN1C(=O)Cc1ccc(-c2ccccc2)cc1 (configuration not stated),-7.34% (inactive),–
CC1(C)Cc2ccccc2-c2c[nH]c(=O)n21,-4.36% (inactive),–
CC(C)CN(C(=O)CSc1nncn1C)C1CCS(=O)(=O)C1 (configuration not stated),4.23% (inactive),–
CNC[C@H]1Oc2c(NC(=O)C3CCCCC3)cccc2C(=O)N([C@H](C)CO)C[C@@H]1C,11.7% (inactive),–
CCOC(=O)C1CCCN(C(=O)c2ccc(C)c(F)c2)CC1 (configuration not stated),0.95% (inactive),–
O=C(COC(=O)c1ccncc1)Nc1ccc2c(c1)OCO2,2.53% (inactive),–
CCOc1ccc(S(=O)(=O)Nc2nc3cc(OC)ccc3s2)cc1,-1.24% (inactive),–
Fc1ccc2cnc(-c3ccccc3)cc2c1,-40.8% (inactive),–

SMILES,"activity change, negative = growth inhibition",Potency
O=C(CN1CCN(Cc2ccc(Cl)cc2)C1=O)NCc1ccc(F)cc1,-26.3% (inactive),–
COc1cc(F)c(C2=CC(=O)CC(C)(C)C2)cc1F,-23.9% (inactive),–
COc1ccc(CCNS(=O)(=O)c2cc3c(cc2C)NC(=O)CO3)cc1OC,1.71% (inactive),–
CCOC(=O)C1=C(CSc2nccn2C)NC(=O)NC1c1ccc(OC)cc1 (configuration not stated),-2.12% (inactive),–
CNC(=O)C(NC(=O)c1ccccc1)=C(C)C,1.28% (inactive),–
CCCCN(C=O)c1c(CC)nc2c(OCc3ccccc3C(=O)OC)cccn12,–,13 µM (active)
C=CCNC(=S)NNC(=O)c1ccc(Br)o1,9.35% (inactive),–
O=C(O)c1ccccc1-c1ccccc1C(=O)NCc1cccnc1,10.1% (inactive),–
Nc1ccc2c(c1)C(=Cc1cccnc1)c1ccccc1-2,-6.16% (inactive),–
COc1ccc(CNC(=O)CCC(=O)Nc2nnc(C(C)C)s2)cc1,2.44% (inactive),–
O=C1COc2ccc(C(=O)COC(=O)CCOc3ccccc3)cc2N1,2.06% (inactive),–
COC(=O)c1c(NC(=O)COc2ccc(Cl)cc2Cl)sc2c1CC(C)(C)NC2(C)C,–,7.31 µM (active)
O=C(CN(C(=O)CNC(=O)c1cccs1)c1cccc(F)c1)NC1CCCCC1,3.13% (inactive),–
COc1cc(NS(=O)(=O)c2ccc(N=Cc3c(C)[nH]n(-c4ccccc4)c3=O)cc2)nc(OC)n1,-16.6% (inactive),–
COc1ccc(OC)c(-n2cc3c(=O)n(C)c(=O)n(C)c3c2)c1,–,16.4 µM (active)
CC(=O)N1CCN(CC(=O)Nc2ccc(SC(F)F)cc2)CC1,-15.2% (inactive),–
C[C@H](CO)N1C[C@H](C)[C@@H](CN(C)C(=O)c2cccc(F)c2)Oc2cc(-c3cncnc3)ccc2S1(=O)=O,-23.7% (inactive),–
CCC1=NN(C(=O)Cc2ccc([N+](=O)[O-])cc2)C(O)(c2ccc(Br)cc2)C1 (configuration not stated),1.79% (inactive),–
COc1ccc(C)cc1-n1c(-c2ccc(C)cc2)cc2c1CC(C)(C)CC2=O,–,8.2 µM (active)
COc1ccccc1OCCNC(=O)c1cc([N+](=O)[O-])cc([N+](=O)[O-])c1,2.49% (inactive),–
CCOc1ccc(C2c3[nH]c4ccccc4c3CCN2Cc2cccn2-c2ncccn2)cc1 (configuration not stated),–,20.6 µM (active)
COc1ccc(C2OC(=O)CC2C(=O)NC(C)C)cc1 (configuration not stated),-2.88% (inactive),–

SMILES,"activity change, negative = growth inhibition",Potency
COCC(=O)N=Nc1c(O)[nH]c2ccccc12,-21.3% (inactive),–
Cc1ccnc(NC(=O)CCC(=O)N(CC(=O)NCc2ccccc2)Cc2ccco2)c1,37.5% (inactive),–
COc1ccc(NC(=O)C[C@H]2C(=O)N(CCc3ccccc3)C[C@@H]2C)cc1,-20.8% (inactive),–
O=C(NCCNc1ccccc1[N+](=O)[O-])c1ccccc1F,-2.38% (inactive),–
O=c1oc2ccccc2cc1-c1csc(Nc2ccc(O)cc2)n1,–,9.2 µM (active)
CCCCN(C(=O)CCNC(=O)NC12CC3CC(CC(C3)C1)C2)c1c(N)n(CCCC)c(=O)[nH]c1=O,-12.9% (inactive),–
O=C1C(Sc2cccc(F)c2)=C[C@@]2(O)CC[C@@H](O)[C@]1(Sc1cccc(F)c1)[C@H]2O,–,16.4 µM (active)
CCC(C)[C@@H](C(=O)N1CCNCC1)n1cc(CCCCN)nn1 (some centres not stated),10.6% (inactive),–
CC(C)Oc1ccc(CCC(=O)NNC(=S)NCc2ccccc2)cc1,4.02% (inactive),–
Cc1nn(-c2ccccc2)c(Cl)c1/C=C/C(=O)c1ccc(O)cc1,-22.8% (inactive),–
COc1ccc(NC(=O)CN(C)C(=O)CC2CCCCC2)cc1,1.32% (inactive),–
O=C(Nc1ccc(S(=O)(=O)N2CCOCC2)cc1)C1CCN(S(=O)(=O)c2ccc(Cl)cc2)CC1,–,16.4 µM (active)
COc1ccc(NC(=O)N2CC3(CCN(C(C)=O)CC3)C2)cc1,8.16% (inactive),–
O=C(CN1CCOCC1)N1CCCc2c1c(=O)oc1ccc(OCc3ccccc3)cc21,–,18.4 µM (active)
Cc1cc(=O)oc(C)c1C(=O)NCc1ccc(F)cc1,-11% (inactive),–
CC(=O)N(Cc1cc(=O)[nH]c2ccccc12)c1ccc(C)cc1C,-6.41% (inactive),–
O=C(Nc1ccc(OC(F)(F)F)cc1)c1ccc2c(c1)no[n+]2[O-],–,4.11 µM (active)
Cc1cccc(NC(=O)Cn2cc(C(=O)c3ccco3)c3ccccc32)c1,–,18.4 µM (active)
COc1ccc(-c2onc(C)c2C)cc1S(=O)(=O)NCC1CCN(Cc2cccc(F)c2)CC1,–,20.6 µM (active)
